Consider 37 targets from the supplement of paper PMC12067093, “Discovery and optimisation of a covalent ligand for TRIM25 and its application to targeted protein ubiquitination” (Chemical Science, 2025).

The full data set covers some 21,000 targets. This sample favours those with the largest changes.
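Also: competitive profiling in live THP-1 cells: cysteine peptides tagged with an iodoacetamide desthiobiotin (IA-DTB) probe, intensity after compound treatment relative to DMSO-treated cells.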

UniProt Q14137, sequence (Q14137 whole entry, looked up): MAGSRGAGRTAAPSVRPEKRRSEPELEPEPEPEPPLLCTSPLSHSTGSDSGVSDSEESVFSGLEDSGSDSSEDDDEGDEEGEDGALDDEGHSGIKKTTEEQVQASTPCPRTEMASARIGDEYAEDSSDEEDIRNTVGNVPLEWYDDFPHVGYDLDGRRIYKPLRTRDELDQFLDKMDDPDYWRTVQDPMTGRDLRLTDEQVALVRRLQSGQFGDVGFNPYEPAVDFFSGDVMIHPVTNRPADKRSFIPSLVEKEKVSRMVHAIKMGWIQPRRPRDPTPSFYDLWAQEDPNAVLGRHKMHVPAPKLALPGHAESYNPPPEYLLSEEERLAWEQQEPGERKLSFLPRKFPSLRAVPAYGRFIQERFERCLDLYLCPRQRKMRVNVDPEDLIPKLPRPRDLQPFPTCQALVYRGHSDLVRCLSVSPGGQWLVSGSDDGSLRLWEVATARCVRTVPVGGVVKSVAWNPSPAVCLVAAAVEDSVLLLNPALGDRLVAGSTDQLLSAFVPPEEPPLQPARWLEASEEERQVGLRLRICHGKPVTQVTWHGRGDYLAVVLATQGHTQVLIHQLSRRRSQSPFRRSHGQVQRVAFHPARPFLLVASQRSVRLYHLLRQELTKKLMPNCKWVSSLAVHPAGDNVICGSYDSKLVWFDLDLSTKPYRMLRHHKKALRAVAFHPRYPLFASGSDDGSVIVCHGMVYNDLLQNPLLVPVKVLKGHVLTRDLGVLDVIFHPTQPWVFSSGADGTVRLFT
UniProt O75419, sequence (O75419 whole entry, looked up): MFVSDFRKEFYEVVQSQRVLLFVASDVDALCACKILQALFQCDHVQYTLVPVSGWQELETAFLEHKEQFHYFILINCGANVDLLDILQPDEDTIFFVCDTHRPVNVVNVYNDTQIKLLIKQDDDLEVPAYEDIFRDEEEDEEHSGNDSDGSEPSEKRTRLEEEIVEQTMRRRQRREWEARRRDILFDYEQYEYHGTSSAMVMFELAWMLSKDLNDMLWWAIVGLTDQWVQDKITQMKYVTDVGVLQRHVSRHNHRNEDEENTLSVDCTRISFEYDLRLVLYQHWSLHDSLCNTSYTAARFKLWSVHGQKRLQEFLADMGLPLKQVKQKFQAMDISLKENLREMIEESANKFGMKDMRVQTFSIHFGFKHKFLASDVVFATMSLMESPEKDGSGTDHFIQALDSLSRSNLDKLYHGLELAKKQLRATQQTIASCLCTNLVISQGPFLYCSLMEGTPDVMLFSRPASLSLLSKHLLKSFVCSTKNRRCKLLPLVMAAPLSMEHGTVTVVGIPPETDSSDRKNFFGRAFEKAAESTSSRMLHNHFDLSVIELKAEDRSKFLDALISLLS
UniProt Q9HAS0, sequence (Q9HAS0 whole entry, looked up): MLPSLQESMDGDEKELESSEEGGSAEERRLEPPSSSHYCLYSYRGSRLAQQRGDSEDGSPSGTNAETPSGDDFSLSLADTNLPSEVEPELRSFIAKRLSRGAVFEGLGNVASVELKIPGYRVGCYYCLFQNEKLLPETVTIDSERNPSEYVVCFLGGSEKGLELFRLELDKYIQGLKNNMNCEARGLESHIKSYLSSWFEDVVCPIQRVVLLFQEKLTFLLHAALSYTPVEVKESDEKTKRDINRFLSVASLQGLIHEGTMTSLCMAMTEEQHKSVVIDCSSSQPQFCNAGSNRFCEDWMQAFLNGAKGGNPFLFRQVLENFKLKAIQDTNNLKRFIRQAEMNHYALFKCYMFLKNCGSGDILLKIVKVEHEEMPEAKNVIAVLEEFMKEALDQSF
UniProt Q9H257, sequence (Q9H257 whole entry, looked up): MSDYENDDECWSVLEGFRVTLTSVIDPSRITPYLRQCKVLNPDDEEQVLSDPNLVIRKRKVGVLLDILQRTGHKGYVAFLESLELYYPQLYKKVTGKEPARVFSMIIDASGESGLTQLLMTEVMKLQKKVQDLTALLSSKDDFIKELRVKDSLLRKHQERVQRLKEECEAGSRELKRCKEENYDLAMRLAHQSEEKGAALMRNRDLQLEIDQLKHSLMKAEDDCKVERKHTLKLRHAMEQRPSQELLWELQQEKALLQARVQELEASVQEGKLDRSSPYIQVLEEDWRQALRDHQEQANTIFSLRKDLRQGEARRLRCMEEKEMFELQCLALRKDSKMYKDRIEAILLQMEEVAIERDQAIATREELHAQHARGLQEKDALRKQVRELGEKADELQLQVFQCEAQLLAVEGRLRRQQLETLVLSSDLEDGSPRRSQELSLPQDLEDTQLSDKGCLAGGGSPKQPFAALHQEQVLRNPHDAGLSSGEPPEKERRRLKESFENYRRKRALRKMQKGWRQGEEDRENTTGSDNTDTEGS
UniProt O95319, sequence (O95319 whole entry, looked up): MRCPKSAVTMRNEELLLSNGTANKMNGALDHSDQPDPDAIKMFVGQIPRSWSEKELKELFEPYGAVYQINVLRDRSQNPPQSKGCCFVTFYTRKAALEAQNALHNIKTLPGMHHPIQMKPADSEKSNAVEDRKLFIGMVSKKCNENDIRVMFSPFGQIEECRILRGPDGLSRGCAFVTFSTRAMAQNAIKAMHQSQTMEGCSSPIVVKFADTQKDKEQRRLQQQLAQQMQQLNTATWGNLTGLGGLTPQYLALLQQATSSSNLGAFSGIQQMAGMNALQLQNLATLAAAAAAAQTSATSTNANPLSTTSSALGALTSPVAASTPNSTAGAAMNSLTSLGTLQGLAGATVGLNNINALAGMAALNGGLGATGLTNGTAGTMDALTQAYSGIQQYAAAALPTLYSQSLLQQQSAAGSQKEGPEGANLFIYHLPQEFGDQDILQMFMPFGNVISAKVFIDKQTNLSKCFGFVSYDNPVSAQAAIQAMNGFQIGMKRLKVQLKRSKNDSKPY
UniProt Q8N163, sequence (Q8N163 whole entry, looked up): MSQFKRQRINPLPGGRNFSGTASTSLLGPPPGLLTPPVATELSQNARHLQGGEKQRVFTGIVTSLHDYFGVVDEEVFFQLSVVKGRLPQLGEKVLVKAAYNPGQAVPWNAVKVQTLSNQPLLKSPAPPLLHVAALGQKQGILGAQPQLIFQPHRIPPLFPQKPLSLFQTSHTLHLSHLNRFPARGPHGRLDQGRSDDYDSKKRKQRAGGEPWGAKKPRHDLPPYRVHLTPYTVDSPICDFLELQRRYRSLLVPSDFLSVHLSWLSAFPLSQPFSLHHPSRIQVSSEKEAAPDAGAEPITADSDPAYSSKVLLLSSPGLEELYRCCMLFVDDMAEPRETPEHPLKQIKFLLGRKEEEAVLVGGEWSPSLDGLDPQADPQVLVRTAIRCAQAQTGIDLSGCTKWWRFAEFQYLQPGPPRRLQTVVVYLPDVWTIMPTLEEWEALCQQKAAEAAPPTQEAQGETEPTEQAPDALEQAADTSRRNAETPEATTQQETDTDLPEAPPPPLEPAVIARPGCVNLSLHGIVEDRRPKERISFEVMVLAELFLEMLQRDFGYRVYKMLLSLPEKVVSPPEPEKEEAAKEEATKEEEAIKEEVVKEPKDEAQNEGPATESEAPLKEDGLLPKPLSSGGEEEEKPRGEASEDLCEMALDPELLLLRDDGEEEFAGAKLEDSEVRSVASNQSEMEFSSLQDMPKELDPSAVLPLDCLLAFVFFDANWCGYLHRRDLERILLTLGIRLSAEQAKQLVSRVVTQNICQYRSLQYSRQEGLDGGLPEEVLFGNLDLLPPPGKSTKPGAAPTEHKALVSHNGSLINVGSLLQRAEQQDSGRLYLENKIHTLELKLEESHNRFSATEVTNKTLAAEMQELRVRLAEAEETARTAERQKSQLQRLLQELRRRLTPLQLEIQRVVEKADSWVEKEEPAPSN
UniProt Q8NFJ8, sequence (Q8NFJ8 whole entry): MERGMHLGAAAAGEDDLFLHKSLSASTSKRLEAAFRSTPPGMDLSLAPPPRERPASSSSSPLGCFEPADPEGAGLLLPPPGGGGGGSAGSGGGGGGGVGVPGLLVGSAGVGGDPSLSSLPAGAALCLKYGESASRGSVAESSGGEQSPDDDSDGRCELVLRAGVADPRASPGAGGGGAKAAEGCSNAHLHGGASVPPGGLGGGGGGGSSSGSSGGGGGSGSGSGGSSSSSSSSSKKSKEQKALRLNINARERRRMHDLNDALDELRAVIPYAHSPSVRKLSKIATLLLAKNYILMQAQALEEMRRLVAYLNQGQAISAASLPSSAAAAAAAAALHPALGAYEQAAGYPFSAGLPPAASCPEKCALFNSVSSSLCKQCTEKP
UniProt Q00535, sequence (Q00535 whole entry, looked up): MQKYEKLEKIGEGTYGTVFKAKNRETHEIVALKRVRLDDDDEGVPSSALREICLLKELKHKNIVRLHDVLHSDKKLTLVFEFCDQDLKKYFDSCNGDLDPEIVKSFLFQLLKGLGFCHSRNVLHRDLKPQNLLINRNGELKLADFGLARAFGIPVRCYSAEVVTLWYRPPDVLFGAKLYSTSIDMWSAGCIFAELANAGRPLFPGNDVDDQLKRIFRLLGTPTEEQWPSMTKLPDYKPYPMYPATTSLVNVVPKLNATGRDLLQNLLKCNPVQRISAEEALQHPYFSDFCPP
UniProt Q92851, sequence (Q92851 whole entry, looked up): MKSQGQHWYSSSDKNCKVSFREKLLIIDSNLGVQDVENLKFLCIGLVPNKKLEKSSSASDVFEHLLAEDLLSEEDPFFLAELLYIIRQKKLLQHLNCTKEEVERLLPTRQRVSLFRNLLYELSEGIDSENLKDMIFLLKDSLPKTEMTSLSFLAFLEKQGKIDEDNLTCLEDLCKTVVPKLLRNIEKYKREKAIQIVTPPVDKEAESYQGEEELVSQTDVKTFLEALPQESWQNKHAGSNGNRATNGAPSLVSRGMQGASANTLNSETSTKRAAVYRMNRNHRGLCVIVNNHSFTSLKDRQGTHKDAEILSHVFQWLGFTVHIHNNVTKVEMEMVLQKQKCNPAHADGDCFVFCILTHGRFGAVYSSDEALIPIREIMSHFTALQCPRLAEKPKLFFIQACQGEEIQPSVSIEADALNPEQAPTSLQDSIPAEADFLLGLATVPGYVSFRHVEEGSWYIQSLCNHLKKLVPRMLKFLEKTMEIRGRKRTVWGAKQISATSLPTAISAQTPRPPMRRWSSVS

Compound in the assay: Cc1cc(ccc1-c1ccccc1)C(=O)N1CCCN(CC1)C(=O)CCl [compound 10]
In words: probe-labelled cysteine peptide fold change vs DMSO (competition) (log2 fold change); higher = less target engagement (more negative = stronger competition). To be noted: 10 µM; THP-1; incubation time: 4 h.
Take “BCKDHB_P21953_361_VCGYDTPFPHIFEPFYIPDK (UniProt P21953)”: the “probe-labelled cysteine peptide fold change” value was -0.0395. The result for “CEPT1_Q9Y6K0_11+30_CGDSHPESPVGFGHMSTTGCVLNK (UniProt Q9Y6K0)” reads -1.98; that for “CAND1_Q86VP6_802_CVAALTR (UniProt Q86VP6)”, 0.211. As for “BTBD10_Q9BSF8_86_TESQLTPCIR (UniProt Q9BSF8)”, the “probe-labelled cysteine peptide fold change” value is -0.608. “CAMK2B_Q13554_116_EYYSEADASHCIQQILEAVLHCHQMGVVHR (UniProt Q13554)”: the “probe-labelled cysteine peptide fold change” value was -0.0191.

In the case of “BRIX1_Q8TDN6_52_RHATAEEVEEEERDRIPGPVCK (UniProt Q8TDN6)”, the “probe-labelled cysteine peptide fold change” value was -0.278. To “CASP2_P42575_30_ILGVCGMHPHHQETLKK (UniProt P42575)” belongs -0.432; to “CBX1_P83916_156_CPQVVISFYEER (UniProt P83916)”, 0.121; to “CDK5_Q00535_117_GLGFCHSR (UniProt Q00535)”, 0.00449. As for “BRAP_Q7Z569_47_TTLASAVACLEGK (UniProt Q7Z569)”, the “probe-labelled cysteine peptide fold change” value is -0.252. To “CCAR2_Q8N163_515_RNAETPEATTQQETDTDLPEAPPPPLEPAVIARPGCVNLSLHGIVEDR (UniProt Q8N163)” belongs 0.107. For the target “CARD9_Q9H257_402_ADELQLQVFQCEAQLLAVEGR (UniProt Q9H257)”, the “probe-labelled cysteine peptide fold change” value amounted to 0.18. The result for “BHLHE22_Q8NFJ8_156_GSVAESSGGEQSPDDDSDGRCELVLR (UniProt Q8NFJ8)” reads -0.393.

Regarding “CDC42_P60953_105_EKWVPEITHHCPK (UniProt P60953)”, the “probe-labelled cysteine peptide fold change” value is -0.508. Regarding “CARM1_Q86X55_438_AGDTLSGTCLLIANK (UniProt Q86X55)”, the “probe-labelled cysteine peptide fold change” value came out at 0.0534. For “CELF1_Q92879_119_CTENDIR (UniProt Q92879)”, the “probe-labelled cysteine peptide fold change” value amounted to 0.0497. In the case of “CAD_P27708_2161_FGSTQEYEACFGQFILTPHIMTR (UniProt P27708)”, the “probe-labelled cysteine peptide fold change” value is 0.0378.

With “AVEN_Q9NQS1_169_EWDSEASCPK (UniProt Q9NQS1)”, the “probe-labelled cysteine peptide fold change” value was -0.857. “CHORDC1_Q9UHD1_86_ELCELK (UniProt Q9UHD1)”: the “probe-labelled cysteine peptide fold change” value was -0.0657. On to “CELF2_O95319_174_GCAFVTFSTR (UniProt O95319)”, for which the “probe-labelled cysteine peptide fold change” value was 0.0275.

Turning to “CENPF_P49454_339_CRDELVR (UniProt P49454)”, the “probe-labelled cysteine peptide fold change” value was 0.481.

Turning to “CDC45_O75419_267_HNHRNEDEENTLSVDCTR (UniProt O75419)”, the “probe-labelled cysteine peptide fold change” value worked out at 0.0632.

“CBX8_Q9HC52_142_NMGLSPPASSTSTSSTCR (UniProt Q9HC52)”: the “probe-labelled cysteine peptide fold change” value is -0.187.

Consider “BIRC6_Q9NR09_3773_TAIENATVAFFLQCISCHPNNQK (UniProt Q9NR09)”, for which the “probe-labelled cysteine peptide fold change” value turned out to be 0.213. The result for “CFL1_P23528_39_AVLFCLSEDK (UniProt P23528)” reads 0.0825; that for “C17orf75_Q9HAS0_265_FLSVASLQGLIHEGTMTSLCMAMTEEQHK (UniProt Q9HAS0)”, 0.0249; that for “CHORDC1_Q9UHD1_59_RTTDFSDFLSIVGCTK (UniProt Q9UHD1)”, -0.167. On to “BOP1_Q14137_108_TTEEQVQASTPCPR (UniProt Q14137)”, for which the “probe-labelled cysteine peptide fold change” value is -0.185.

Turning to “CEP170_Q5SW79_30_EMIFVGRDDCELMLQSR (UniProt Q5SW79)”, the “probe-labelled cysteine peptide fold change” value is -0.075. As for “CASP10_Q92851_169_IDEDNLTCLEDLCK (UniProt Q92851)”, the “probe-labelled cysteine peptide fold change” value was -0.0609. With “CBR1_P16152_122_DVCTELLPLIK (UniProt P16152)”, the “probe-labelled cysteine peptide fold change” value is 0.109. Regarding “CBX4_O00257_185_EAPSPTCPDLGAK (UniProt O00257)”, the “probe-labelled cysteine peptide fold change” value is -0.129.

On to “CBR1_P16152_226_ILLNACCPGWVR (UniProt P16152)”, for which the “probe-labelled cysteine peptide fold change” value is -0.103. As to “CEP192_Q8TEP8_1562_APVEVAPCADVVTR (UniProt Q8TEP8)”, the “probe-labelled cysteine peptide fold change” value is -0.611. “BRD1_O95696_294_TDDDRWGHVVCALWIPEVGFANTVFIEPIDGVR (UniProt O95696)”: the “probe-labelled cysteine peptide fold change” value is -0.0156. Consider “CHPF_Q8IZ52_243_YCHGGFGVLLSR (UniProt Q8IZ52)”, for which the “probe-labelled cysteine peptide fold change” value is -0.176. The result for “CEPT1_Q9Y6K0_30_CGDSHPESPVGFGHMSTTGCVLNK (UniProt Q9Y6K0)” reads -2.38.
